Sampled rows, rich in hits. Any-hit rate of the full collection: about 6.8%.
Cy5 interf NS3h: enhances or quenches Cy5 fluorescence in NS3h assay; Cy5-dT15 DNA with NS3h, fluorescence interference; actives lie on both sides; signal over control mean, under 1 quenches; fluorescence interference ratio at 100 µM; hit rate 6% among 16,000;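 active means compound fluorescence over control fluorescence at most 0.8, a quencher, or at least a set upper limit, an enhancer; inactive means ratio between 0.8 and the set upper limit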
NS3h inh CB: hepatitis C NS3 helicase inhibition, primary screen; NS3h Cy5-dT15 DNA binding, fluorescence polarization; inhibition, % at 100 µM; hit rate 1.6% among 16,000;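 active means inhibition above the average over every tested compound plus 3 SD, cut at about 40% in these data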
Large screens that a line does not name were inactive.

CC(=C(C#N)C#N)c1ccc2c(c1)OCO2	Cy5 interf NS3h 0.74
COc1cc(/C=N\n2cnnc2)cc(OC)c1O	Cy5 interf NS3h 0.671
Cc1ccc(Br)cc1S(=O)(=O)NCc1ccco1	none
CCCc1nc(-c2cc(OC)c(OC)c(OC)c2)no1	none
Cc1cccc(NC2=C(Cl)C(=O)N(c3cccc(Cl)c3Cl)C2=O)c1	none
COc1ccc(-n2nc3cc(C)c(NC(=O)c4ccco4)cc3n2)cc1	none
O=C(Nc1ccc(O)cc1)c1ccc2c(c1)C(=O)N(c1ccc([N+](=O)[O-])cc1)C2=O	Cy5 interf NS3h 0.65
CN1CCN(C(=O)c2ccccc2NC(=O)CN2C(=O)c3ccccc3C2=O)CC1	Cy5 interf NS3h 0.77
CCc1ccc(NC(=O)c2cc3n(n2)C(C(F)(F)F)CC(c2ccc(Cl)cc2)N3)cc1 (centres undefined)	none
O=c1c2c(nc3cc(-c4cccs4)[nH]n13)CCC2	none
COc1ccc(CN2CCN(S(C)(=O)=O)CC2)c(OC)c1	Cy5 interf NS3h 0.69
Cc1ccsc1/C=C1\SC(=N)N(c2ccc3c(c2)OCO3)C1=O	Cy5 interf NS3h 1.5, NS3h inh CB 49
O=C(Cc1ccccc1)Nc1ncc(Cc2ccc(Cl)cc2Cl)s1	none
C=CCOc1ccc(Cl)cc1/C=C1/SC(=S)NC1=O	Cy5 interf NS3h 1.24
Cc1ccc(CCC(=O)Nc2ncc(Cc3cccc(Cl)c3)s2)o1	none
Cc1nc2ccc(NC(=S)NNc3ccccc3)cc2nc1C	none
O=C1NC(=S)N(c2ccc(F)cc2)C(=O)C1=Cc1ccc([N+](=O)[O-])s1	NS3h inh CB 43.3
COc1cccc(CCNC2CC(=O)N(c3ccc(C)cc3)C2=O)c1 (centres undefined)	none
COc1cc(/C=C2/SC(=S)N(CCC(=O)Nc3ccccc3C(=O)O)C2=O)cc(OC)c1OC	none
COc1ccc2c(-c3ccccc3)cc(=O)[nH]c2c1	none
CCCC(=O)c1ccc(N2CCN(C(=O)CCC)CC2)c(F)c1	Cy5 interf NS3h 0.751
O=C1C2C3CCC(O3)C2C(=O)N1c1cccc([N+](=O)[O-])c1 (centres undefined)	none
Cc1ccc(NC(=O)C(=O)NCCN2CCN(Cc3ccc(Br)cc3)CC2)cc1	none
C=CCN1C(=O)NC(=O)C(=Cc2ccc(C(C)C)cc2)C1=O	none
O=C1CC(Sc2nc3ccccc3s2)C(=O)N1c1cc(Cl)ccc1Cl (centres undefined)	none
O=[N+]([O-])c1cccc2c1NC(c1ccccc1F)C1CC=CC21 (centres undefined)	none
COc1ccccc1NC(=O)CN(c1ccc(C)cc1)S(=O)(=O)c1ccc(SC)cc1	Cy5 interf NS3h 0.69
O=C(CSc1nc2ccc([N+](=O)[O-])cc2[nH]1)c1ccc(Br)cc1	Cy5 interf NS3h 0.61
O=C(Nc1ccccc1Cl)c1ccc(CN2CCOCC2)cc1	none
CC1CC(O)N(c2ccccc2)C(=S)N1 (centres undefined)	Cy5 interf NS3h 0.774
COc1ccc(NS(=O)(=O)c2ccc(OC)c(Br)c2)c(OC)c1	none
O=[N+]([O-])c1ccc(N2CCN(S(=O)(=O)Cc3ccccc3)CC2)c(Cl)c1	Cy5 interf NS3h 0.74
COc1ccc(/C=C2\C=C(c3ccc(Br)cc3)OC2=O)c(C)c1	none
Cc1ccccc1CC1S/C(=N/N=C\c2ccco2)NC1=O (centres undefined)	none
CC1=NN(c2ccccc2)C(=O)/C1=C/c1cn(CCC#N)nc1-c1ccc(Cl)cc1	none
NC(=O)C(=O)NCc1ccc(Cl)cc1	Cy5 interf NS3h 0.655
COC(=O)C(C)Oc1cc2oc(=O)c3c(c2cc1Cl)CCC3 (centres undefined)	none
CC(C)C(=O)Nc1ccc2oc(-c3ccc(Cl)cc3)nc2c1	Cy5 interf NS3h 0.5
COc1cccc(C=C2C(=O)c3ccccc3C2=O)c1	none
COC(=O)CCC(=O)Oc1ccc(-c2ccccc2)cc1	none
Cc1ccc(C(=O)N/C(=C\c2ccccc2F)c2nc(=S)[nH][nH]2)cc1	none
CCN(CC)c1ccc(/C=N/NC(N)=O)cc1	none
COc1cccc(CN2CCN(S(C)(=O)=O)CC2)c1	Cy5 interf NS3h 0.77
O=[N+]([O-])c1ccc(C=Nc2ccc(Br)c(Cl)c2)s1	none
O=C(NCc1cc(Br)cc(Br)c1OC(=O)c1ccc([N+](=O)[O-])cc1)c1ccccc1	none
COC(=O)c1ccccc1-c1ccc(/C=C2/SC(=S)N(Cc3ccccc3)C2=O)o1	none
O=C1/C(=C\c2ccc([N+](=O)[O-])cc2)SC(=S)N1c1cccc(C(F)(F)F)c1	none
CN1C(=O)/C(=C/c2c(Cl)cccc2Cl)SC1=S	none
O=C(Nc1ncc(Cc2cc(Cl)ccc2Cl)s1)c1cccs1	none
Cc1ccccc1-c1cc2nc(C)c(Cl)c(=O)n2[nH]1	none
O=C(Nc1cccc(C(F)(F)F)c1)c1nn2c(c1Br)NC(c1cccs1)CC2C(F)(F)F (centres undefined)	none
O=C1N/C(=N\N=C/c2ccccc2O)SC1Cc1cc(Cl)ccc1Cl (centres undefined)	none
Cc1cc(/C=C2\NC(=S)NC2=O)c(C)n1-c1cccc([N+](=O)[O-])c1	none
O=C(CCC(=O)OCC(F)(F)C(F)F)Nc1ccc(Cl)cc1Cl	Cy5 interf NS3h 0.78
O=C(Nc1nc2ccccc2n1Cc1ccc(Cl)cc1)c1ccccc1	Cy5 interf NS3h 0.735
O=C(NC(=S)Nc1ccc2oc(-c3ccc(I)cc3)nc2c1)c1ccco1	none
CCC(=O)Nc1ccc(NC(=O)c2cccc(Cl)c2Cl)cc1	none
COC(=O)c1ccc(C(=O)OC)c(NC(=O)/C=C/c2ccccc2)c1	none
O=C1N=c2ccc([N+](=O)[O-])cc2=C1c1sc(=S)n(Cc2ccco2)c1O	none
COc1cc(C(=O)Nc2c(C)cccc2C(C)C)c(Br)c(OC)c1OC	Cy5 interf NS3h 1.2
C/C(=N\NC(=O)C(=O)N/N=C(\C)c1ccccc1)c1ccccc1	none
O=c1/c(=C\c2ccc(OCc3cccc4ccccc34)cc2)sc2nc3ccccc3n12	none
O=C(O)c1ccc2c(c1)C(=O)N(c1ccc(Cl)c([N+](=O)[O-])c1)C2=O	none
O=C(NCCc1ccccc1)c1nn2c(c1Br)NC(c1cccs1)CC2C(F)(F)F (centres undefined)	Cy5 interf NS3h 0.54
COCCNC(=O)CN(c1ccc(C)cc1)S(=O)(=O)c1ccc(SC)cc1	none
O=C1c2cccnc2C(=O)N1c1ccc(Oc2ccc(N3C(=O)c4cccnc4C3=O)cc2)cc1	Cy5 interf NS3h 0.68
Cc1ccc(NC(=O)c2ccc(Oc3ccc([N+](=O)[O-])cc3)cc2)cc1C	none
Cc1ccc2c(-c3ccc([N+](=O)[O-])cc3)cc(=O)[nH]c2c1	Cy5 interf NS3h 0.62
Cc1ccc(NC(=O)c2ccco2)cc1NC(=O)c1ccccc1	Cy5 interf NS3h 0.78
O=C(CSc1nc2ccccc2s1)c1ccc2ccccc2c1	Cy5 interf NS3h 0.74
Cc1ccc(N2C(=O)CC(N3CCN(Cc4ccccc4)CC3)C2=O)cc1 (centres undefined)	none
Cc1cc(C)cc(N2C(=O)NC(=O)/C(=C\c3ccc(Cl)cc3)C2=O)c1	none
COc1ccc(NC(=O)c2c(NC(=O)C(Cl)(Cl)Cl)sc3c2CCC3)cc1	Cy5 interf NS3h 0.6
COc1ccc(NC(=O)COc2ccc3ccccc3c2)c([N+](=O)[O-])c1	none
Cc1ccc(N2C(=O)CC(NCc3cccnc3)C2=O)cc1 (centres undefined)	Cy5 interf NS3h 1.31
